Source: PubChem BioAssay (NCI)
This is part of a sample that, as a whole, favours compounds with a hit. Of some 83,000 tested, about 20% had one in any assay.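 A percent growth of 40 corresponds to 60% growth inhibition; 0 means no net growth; -100 means all cells died. Active threshold: below 10.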 Unmarked numbers belong to inactive results. Activity calls are given as the source filed them.

Each compound was assayed on MDA-MB-435 melanoma (assay: NCI-60 one-dose screen, 48 h (100 = growth as untreated, 0 = no growth, -100 = all killed)). Conditions: 10 µM unless noted.
With `COc1cc(Br)c(OC)cc1Br` the growth was 105%. `O=C(Nc1ccc(I)cc1)c1cc([N+](=O)[O-])ccc1O` was tested, and the growth was 38.5%. With `COC(=O)CCCCCCN=Cc1c(O)c(O)c(C(C)C)c2cc(C)c(-c3c(C)cc4c(C(C)C)c(O)c(O)c(C=NCCCCCCC(=O)OC)c4c3O)c(O)c12` the growth was 17.2%. With `C=CCn1c(C)nc2ccc(Nc3nc(Nc4ccc(F)cc4)nc4ccccc34)cc21` the growth was 57.1%. Work on `Clc1ccc2c(c1)NC1(CCSc3ccccc31)n1nccc1-2` (stereo not drawn) yielded a growth of 110%. `c1cc(-c2ccc3c(c2)OCO3)n2nccc2n1` was tested, and the growth was 98.2%. For `COc1ccc(-c2nnc(COc3ccc(NS(=O)(=O)c4ccc(OC)cc4)cc3F)o2)cc1`, the growth was 81.4%. `CCNC(=O)CCCCC(=O)c1c(C)[nH]c(/C=C2\N=C(c3ccc[nH]3)C=C2OC)c1C` was tested, and the growth was -18.4% (active). For `CC[C@H](C)[C@H]1NC(=O)[C@@H](N[C@](C)(O)[C@@H](N)CC(C)C)[C@@H](C)OC(=O)[C@H](Cc2ccc(OC)cc2)N(C)C(=O)[C@@H]2CCCN2C(=O)[C@H](CC(C)C)NC(=O)[C@@H](C)C(=O)[C@H](C(C)C)OC(=O)C[C@@H]1O`, the growth was -35.4% (active). For `O=C(CNC(=O)c1cccc2ccccc12)Nc1ccccc1Oc1ccccc1`, the growth was -5.12% (active). `Clc1nc(-c2cccnc2)nc2sc3c(c12)CCCCCC3` gave a growth of 97.3%. Work on `O=C(C[N+](=O)[O-])c1ccc(Cl)cc1` yielded a growth of 114%. `COc1cc2nc(Cl)nc(NCCO)c2cc1OC` was tested, and the growth was 106%.
